In PubChem BioAssay AID1347426 (Functional Genomics Laboratory (NCATS/FGL), 2020):
Among all 31,000 sequences or so, about 1,400 (4.5%) were called active. This is one part of a sample in which actives are shown more often than they occur. A number with no mark means an inactive call.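 The calls were made as follows: active = median seed-adjusted z-score above 1 or below -1; inactive = the rest.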

assay: Novel Modifiers of Survival Motor Neuron (SMN) Protein: Gene Identification via Genome-wide siRNA Screen; details: HEK293T SMN2-luciferase reporter, siRNA knockdown, 72 h; actives lie on both sides;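 also: luminescence tracks full-length SMN protein made from the SMN2 reporter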
How it was run: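 Genome-wide siRNA screen (10418 genes, 3 siRNAs each, 1 pmol per well) by reverse transfection in HEK293T cells stably carrying an SMN2-luciferase reporter; luminescence after 72 hours, normalized to negative-control siRNA, log10-transformed, MAD-scored.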

Sequence	median seed-adjusted z-score
GGAUCACCAACAAUCGCAATT against PDE6A	1.25 (active)
GGACUUUGCCUAUGUCUGUTT against TFAP2C	1.28 (active)
CUAUGCCCGUGGUCACUAUTT against TUBA4A	-0.594
CAUUGAGAAUAAUAACAGATT against PPP3CA	0.74
CAGUGUUAGUCAUAUCGUATT against DHX36	0.165
GAUUCAUGCAUUGAUCACATT against UBE2Z	0.0572
GCUUUCUAUCGAUCCUCAATT against ZNF681	0.271
GCUUCCAACUGCUUAUAUATT against TP53RK	0
CCGUAUGUUUUGCUGCAAATT against ABCC4	-1.66 (active)
AGAUAGAAGGGACACCAUUTT against NDUFB3	-0.00982
GGAGGUGACCUUCCAGGAATT against RAB17	0.473
GCUGCUCUGUUGAUGCUUATT against POMT1	0.327
CUCAGAGUGCAGAACCACATT against TRIM15	0.292
GGACGAGCCUCAUGAAUGATT against SEC11B	1.04 (active)
CGCAUUGCUUACUUACAAATT against PCDHA10	0.0404
GCGUGACAGUGAUCCUGUATT against SLC27A5	0.441
CACCUACUGUGAUGACAGATT against EPAS1	-0.166
AAACAGACAGAGAUAAGUATT against UBE2D3	1.62 (active)
CGCUGACCCUGGAGAUGUATT against CALY	0.216
GCUUAAUGGUGUCCCGUAATT against PCCA	0
AAGCUAUUGUGAUCUCUGATT against ZBTB3	-0.0419
GAAAUGACAUUAGCUGAUUTT against CLIC4	-0.498

Sequence	median seed-adjusted z-score
GCCGAGUCAGUAUCUAUGATT against STARD13	-0.0337
CCUUGUCUGUGCUCAAGUATT against USP35	-0.219
CAUUCAAAUUUACCCUGUATT against POLR2H	-2.74 (active)
GGAGCGAGCUGGUGCAUAATT against SH3BP5	-0.707
CAUGGAACAUUGUGAGAAATT against RPS6KB1	1.4 (active)
GUAUCAAUCUAGAGCACAATT against MYOZ2	0.315
CUUCAGUACCUUAUCAUUATT against ST6GALNAC5	-0.0321
AAAGCACAGUGUUAAAUGATT against TAC1	0.0499
GUCUGGAGAUCAUAUUUUUTT against PIM3	-1.01 (active)
GCAGAUGUAUAAGAAGGCATT against RRM2	-3.84 (active)
GAGUGGAAGUCAUACCCUATT against TTLL3	-0.194
CGAUGUUGAAGUUACACCATT against ATP13A4	-1.09 (active)
GCUAUGUCAUCACUACCAATT against KCNAB3	0.0697
GCAACAACCUGAUUAAGGATT against MED24	-2.3 (active)
GAAUGAUUUUCCAAAUGGATT against SLC25A21	-0.219
GAGACAGCCUGAUGGAGAATT against STC1	-1.36 (active)
CAGAUGCAGCACUCACUUUTT against MMP17	-0.653
GUGCUCGAAUGAUAACUAUTT against RAB2A	-0.038
CAAAGACCCUUUAUUCGAATT against BTBD10	0.695
CAACAUUGGAAAAUACAGATT against LAP3	0.0175
GCACCAUAGUGACACUGAATT against IFNAR2	-0.219
UCACUAUCAGUACCCAUUATT against CHRNB1	0.16

Sequence	median seed-adjusted z-score
GCAGUUUCAGGGUAUGAAATT against LGMN	0.391
CCAACUCGGCAAAACCGUUTT against NDUFS3	-0.54
CCUCCGAAUUCUCAACAUATT against CSNK1E	-0.796
GAAACCAUCCAAUCCAAGATT against TXNDC2	-1.29 (active)
GGCCUAUCCUGAUUCUGAUTT against RND2	-0.0613
GAAUGAGUUUUGUCAUGGATT against SUV39H2	-0.279
CAAACGAUCUGAAGGUGAATT against AKTIP	-0.194
AUUUAUUUGUUGAGGUUAUTT against PIM3	-1.01 (active)
GGGUGGGUUACAUAGCACATT against CLDN19	0
GGAAAACAAGCUCAUCAAUTT against HOXA6	-0.282
GCAUCUACAUGACCAACCUTT against GPR35	-1.46 (active)
GGGAGAACGUGACCAUCUATT against ICAM5	-1 (active)
CAGAGUCUUUCAUUCGAAUTT against SPATA5	-1.04 (active)
CAGUUAAAGGUCAAGAUAATT against PI3	0.493
AGUGUACAAUCGAUAAAAATT against ESR2	-1.1 (active)
CGACUCCGGAGGAUUGAAATT against GSX2	-0.621
CGAGUUACUUUUCAGCUAATT against MYH4	-1.8 (active)
CAUAGUAGAUCAAAUCUUATT against ZNF284	0.21
GCGGUACUUUGAGCAGUUATT against P4HA2	0
GAAUAAGAGCACAAGUAAATT against SERPINB13	0.0593
GGGAGUAUAUUUUGAUGAATT against RARS2	-0.0247
GGACAUAAUGUAUUAUACUTT against DDHD1	0

Sequence	median seed-adjusted z-score
CCAACAUCUGGAACGAAUATT against KCNT2	0.449
GGUCGAGUUCUACUACAAATT against IPO11	-0.245
GCUUUCAGCUGAACGAACUTT against LTF	0.236
GCAGAAGGCUCAGUAGCUATT against NAT5	-0.0124
GGAGAGCUGUUGGUACUUUTT against TAAR9	-1.07 (active)
CCAGCAGCAUGGAAGUUGUTT against HSD3B7	-0.0819
AAAUCAAGAUUCUUACUGATT against TPM3	0.111
CCAUCCUUAGAGUUCCUUATT against SLC23A3	-0.254
CCAUCUGCUUUCCCGAGUATT against GNAZ	-0.604
AGUUGGGAUUAAUACUUCATT against CCL7	0.23
CUUCCAAUGUUAAUGGACATT against VHLL	-0.0852
GGAUAAUGAUGACGGGAGATT against SYT9	0.0419
GCACGCGGCUAUACAAUCATT against SLC25A34	-0.256
GGAGUUAGCACUAACAUAATT against NUP98	0.168
GGGUUUUGCUGACAGCUCATT against ZNF48	-0.116
GGCUACAAAUGUUCAUCGATT against LRP6	-0.116
AGAUCACUGUAUCACCUCUTT against VDR	-0.031
GGAUAUUAAGGACAGGAAATT against RAN	-3.09 (active)
GCAUAAGAGGGAAUUCACATT against TAGLN	0.0485
GGGCUGUUAUUUCAAGAAATT against GALNT13	-0.0149
CUCAAGAACUGUCAAGUAATT against GSK3B	-0.952
GAGUUACAGCUGAUCAAAATT against VPS26A	-1.55 (active)

Sequence	median seed-adjusted z-score
GGAGAGACUUUUUACAACUTT against CACNG6	-0.0499
CCAACUACCUGAACGAUGATT against U2AF2	2.14 (active)
ACGGCUACGUGGUAAAGGATT against RPS6KA1	0.194
GGCUUUGAAUUCAAUCUAUTT against GPR149	-0.186
CCUGAAACCUCAGAACUUATT against PFTK2	-1.16 (active)
CUGAUAAAGUGGGUCAACATT against TNFRSF10B	0.064
GACCGGCCGUUCAGAAUGATT against RPUSD1	0.327
GAAUGCAUGUGAUCACCUATT against SF3B14	-1.26 (active)
CCAACCUUCUGAAUACGUUTT against GPR126	-0.243
GGAAUUCCUUUAAUGACGATT against RYR3	0
GGAUGGGUCUCGCAAAAUATT against ZFYVE1	-0.546
GCUUUGCAGUGAAUAUCGATT against SPINK5	0.26
CGAGCUGCACGUUCCUAUATT against IRF7	-0.304
CGGCUAGAAGAGGAACAGATT against LSG1	1.31 (active)
GUAGCACAGAGGAUUAAAATT against TTC33	0.104
GGUCUUGAAGUGUACCCUATT against ITGAV	1.17 (active)
GGGUCUUCAUGAUUGGUGUTT against SLC44A5	0.179
CCCGGAUUGUUCCUACUGATT against ALG9	-0.267
GGCAGAUCCUGACCUUUGATT against PRMT7	0.204
GUAACAACAUCAUCCUAGATT against HSPG2	0.478
CGAUAUAUGUGAUAUGCGUTT against ZNF740	-0.914
